# Key:
# Experiment in all cases: PBM binding z-score (relative to random genomic background probes); higher = stronger binding; sequences stand for … in GC…GCGATTGACAGCGTAGAATGAAGG
# [1] = test system: PPARg:RXRa DBDmut IVT, anti-RXR (DBD mutation: RXRa K156A/R161A, NR concentration 270 nM, RXRa partner concentration 90 nM)
# Summary of the method: (§1)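 Custom Agilent 4×180K protein-binding microarrays carried double-stranded probes. Their 34-nt variable regions held direct-repeat seeds, single-nucleotide variants, half-site ablations and random human genomic background sequences. Arrays were incubated 1 h with ligand-free nuclear receptor dimers in PBS pH 7.4, 2% milk, 0.02% Triton X-100, 1 mM DTT, 0.2 mg/mL BSA and 0.4 mg/ml salmon testes DNA. Antibodies against each partner (one per run) detected binding, and scanned fluorescence was regression-normalized. Binding z-scores use random background probes as reference.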
# [2] = test system: PPARg:RXRa IVT, anti-PPARg (NR concentration 270 nM, RXRa partner concentration 90 nM)
# Summary of the method: as §1
# [3] = test system: PPARg DBDmut:RXRa IVT, anti-PPARg (DBD mutation: PPARg1 K132A/R137A, NR concentration 270 nM, RXRa partner concentration 90 nM)
# Summary of the method: as §1
# [4] = test system: PPARg DBDmut IVT, anti-PPARg (DBD mutation: PPARg1 K132A/R137A, NR concentration 270 nM)
# Summary of the method: as §1
# [5] = test system: PPARg homodimer (NR concentration 180 nM)
# Summary of the method: as §1
# [6] = test system: PXR:RXRa (NR concentration 270 nM, RXRa partner concentration 90 nM)
# Summary of the method: as §1
# [7] = test system: PXR homodimer (NR concentration 270 nM)
# Summary of the method: as §1
# [8] = test system: RARa:RXR (NR concentration 270 nM, RXRa partner concentration 90 nM)
# Summary of the method: as §1
# [9] = test system: RARa homodimer (NR concentration 270 nM)
# Summary of the method: as §1
# [10] = test system: RARb:RXRa (NR concentration 270 nM, RXRa partner concentration 90 nM)
# Summary of the method: as §1
Sequence,PBM binding z-score [1],PBM binding z-score [2],PBM binding z-score [3],PBM binding z-score [4],PBM binding z-score [5],PBM binding z-score [6],PBM binding z-score [7],PBM binding z-score [8],PBM binding z-score [9],PBM binding z-score [10]
TCTCGGAGGACACAAAAGGTCAGAGCTCGACATC,1.53,1.65,-0.0324,-0.692,3.51,3.82,0.682,4.29,1.33,4.08
GCTGCTTGGTCAGGTTGGTCAGCTAACGGGTACG,-0.165,0.0885,-0.778,-0.893,-0.123,-0.298,-0.597,-0.108,-0.538,0.63
GCATACAGGTAATACAAGGTGAAAGTCCGATTGT,0.771,1.43,0.568,-0.128,0.379,0.708,0.62,1.48,0.481,0.594
AGAATGCGGTTATACGTAGATCAGGGAAGAAAGT,-0.0715,-0.172,-0.724,-0.259,-0.759,-0.417,-0.318,-0.261,-0.54,-0.164
ACTATTAGTTGCGACGAGGGCAACCGATAGGTTG,-0.375,0.286,0.385,0.517,0.166,0.401,-0.0266,0.277,0.0553,0.852
TATACAGGGTCAGAGGCCAGAGTACGAATGTCGA,1.65,3.65,2.26,1.28,2.24,2.83,0.79,3.74,1.13,3.72
CGTCCAAGGTCAGAGTGGTCAGTGAATGCCGAGT,2.5,2.37,-0.175,-0.939,2.59,2.78,1.03,3.16,0.908,4.8
ATCGAAAGGTCGACGAAGTGAGTATACACCGTTT,0.569,1.5,1.34,0.821,1.08,2.28,-0.00563,2.81,-0.0339,3.71
CGAACTAGGTCATCCAGGACAGTTAATACATTGA,7.93,8.11,4.57,2.72,2.19,2.02,1.63,2.6,1.19,3.72
ACTTACGGGTCAACGAGGTTATAGCTCGCGTATA,3.43,4.16,1.04,0.353,3.06,5.45,2.82,5.16,0.0894,4.36
AGTCAAAGTTAAGGACGAGGTAACGTAAAGCACG,-0.606,0.576,-0.425,0.362,-0.757,-0.127,0.18,1.19,0.205,0.889
GCTTGTAGATCAATGTTAAGAAAGACTAAGCTAA,1.38,0.377,-0.235,0.113,-0.551,-0.629,-0.348,-0.432,-0.306,-0.399
GCTAGTTCGTCAGTAAAAGGTCACACACCGGTCG,0.269,1.84,0.221,0.516,5.83,5.56,1.64,6.4,3.07,4.08
ACTAGCAGGCCAAGGGACACTCAAGATTAGTCCG,0.487,0.462,-1.43,-0.851,-0.118,-0.905,-0.667,-0.78,-0.11,1.05
CAGACTAGGTCACGAAAGGTCAAAGTCGAATGAC,7.63,8.03,2.48,2.21,6.4,6.89,2.84,7.62,4.19,5.6
CCTATTAGTTGCCCATAAGGGCAACCGAAGCTCG,-0.00448,0.926,0.125,1.13,0.921,0.597,0.552,0.824,1.45,1.29
CGAACTAGGTCATTGACAGGACCGTGAATAGTAA,8.09,8.42,3.24,1.41,2.02,0.914,-0.0715,1.5,0.647,3.51
GCTATTCGTTGAAAGGGCAACCGAATGATTCTCG,0.00432,0.413,0.733,0.234,0.801,0.591,-0.255,0.689,0.463,1.8
TGAATGAGGTTATAAGAGCAGGGAACGTTGCAAA,1.21,1.65,0.835,0.627,0.672,0.661,-0.193,1.39,0.226,1.29
CTACCAAGGTGAACAAGGTCGTTGCTTACTATTC,2.88,2.58,0.0347,-0.195,1.15,3.08,1.88,2.64,-0.135,2.23
AGTCAAAGTTCAGGACGAGGTGACGTAAAGCACG,-0.365,2.55,-0.0177,-0.0513,2.73,3.51,1.23,3.58,0.938,4.46
CCTCGGAGGACAGAAGGTCATAGCTGTCCGCTTT,0.177,0.772,-1.55,-1.54,2.13,3.22,0.225,3.55,0.138,3.5
CCGACTGGGGCATAAGGTTACAATAAGCCAGCCC,3.12,3.35,-1.72,-1.42,0.586,0.38,-0.291,1.17,-0.0919,1.58
ACTAGTTGGTCAGCTGAGGTCGCACACAATTCGG,1.03,1.57,0.582,0.333,0.559,3.02,0.134,1.79,-0.0842,1.91

Sequence,PBM binding z-score [1],PBM binding z-score [2],PBM binding z-score [3],PBM binding z-score [4],PBM binding z-score [5],PBM binding z-score [6],PBM binding z-score [7],PBM binding z-score [8],PBM binding z-score [9],PBM binding z-score [10]
CTCGAAAGGTCGGTTGTGGTGAGTATACGGATAA,0.261,0.611,-0.0487,0.467,1.3,1.13,0.427,1.81,1.01,3.03
GCAGACAGGTGAAACGCAGGTATCTCAGGGTGGC,0.78,0.498,-0.724,-0.85,-0.577,-0.328,-0.634,0.112,-0.595,0.463
AGTCAAAGTTCACTAGGTAACGAAAGATTCAGCT,2.71,5.36,0.953,1.35,2.81,3.8,2.41,2.8,1.47,4.54
AATACCGGGTCACTAGGCCAGAGTAGGTACGAAT,4.09,6.04,0.988,0.334,1.7,2.32,-0.108,3.37,0.616,3.47
TAGGCTAGGTCATGCGGGCCAGTATAGTGTCGGC,2.31,2.92,0.345,0.348,1.24,1.21,-0.485,2.05,0.442,3.84
CGTCCAAGGTCAACGTCAGTGAAAGAGACTCGAA,3.75,3.71,0.344,-0.9,2.39,3.66,0.793,4.09,1.2,5.37
TCTTGTAGACCAAGCAGGTTAAGAAAGCCTGAGT,1.69,0.677,-0.0357,-0.21,-0.226,0.504,0.118,0.56,-0.3,0.219
ATATGTAGGTTAAGGTTCATTCAGGTTGGTTCGC,7.08,7.48,4.12,3.24,3.29,4.08,5.13,3.48,1.87,2.21
CGAACTAGGTCAGAACAGGACAGTGACGGATGAT,7.03,7.13,1.03,0.514,0.929,0.794,0.206,0.633,0.383,2.99
TCTCGGAAGACACGAAGGTCAGAGCTTTCCAGAG,1.64,0.221,-0.344,-0.823,0.689,1.12,-0.144,1.53,-0.631,2.27
CCTAGCAGGCCAATCTGGGTCACTCAGGGCTTGA,3.91,4.83,0.915,-1.07,0.808,0.386,-0.579,1.64,-0.57,1.35
AATACAGGGTCACTAGACCAGAGTAGGTACGAAT,2.98,4.48,1.64,0.757,1.41,3.05,0.6,4.02,0.657,4.12
TCTGCTAGGTCTACGATGGTCAGCTAATCTGCTA,0.395,-0.0472,-1.03,-0.797,-2.36,-0.731,-1.3,-1.07,-0.904,-0.194
CGAACTAGGTCAGAACAGGACGGTGAAGGATGAT,7.03,7.23,1.59,1.11,0.681,0.143,-0.288,0.525,0.0623,2.55
CCTTACGGGTCAAGGTTATGGCACGGGTGGTACG,1.51,3.59,-0.207,-0.604,1.88,3.27,0.134,4.13,1.04,4.04
TAGCCTAGGCCATGCGGGCCAGTATAGTGTCGGC,-0.849,-0.0851,-0.949,-1.38,-1.26,-0.956,-1.02,-0.877,-1.18,0.00206
CGAACTAGGTCATTGACAGGACAGTGATTAGTAA,8.18,8.17,4.22,2.86,1.7,1.91,0.608,2.36,0.564,3.62
ACTATTAATTGACTTAGGGCAACCGATACGACGC,0.595,0.509,0.998,1.47,1.74,0.334,1.65,0.245,2.46,0.883
CCTCGGAGGACAGAATGTCAGAGCTGTCCGCTTT,-0.17,-1.04,-1.38,-1.68,0.0941,-0.762,-0.458,-0.687,-0.242,0.241
TAGCATAGGTCAGATCGGGCCAGTATACGCTATA,-0.136,0.798,-0.196,-0.529,0.679,2.5,-0.583,2.5,-0.285,3.37
GCTTGTAGATCAAGCTTAAGAAAGACTAAGCTAA,0.937,0.0262,-0.496,-0.218,-0.356,-0.566,-0.868,-0.0967,-0.929,-1.78
CCAAGCAGGCCAATCTGGGTCACTCAAGGCTTGA,4.53,4.91,0.213,-1.24,0.382,1.26,-0.284,1.71,-1.17,1.62
CCAGACTGGTGAAAGGTAACTCAGTCTGGTACGC,0.00689,0.829,-0.709,-0.951,0.201,-0.0709,-0.492,0.039,-0.414,0.363
ATCTCTAGGTAACAAGATCAGTGAAAGAGAGGAC,3.03,2.72,1.75,1.21,0.336,0.0521,-0.0922,0.158,1.1,0.327
